SMILES strings stand for the structures. Compounds without any hit were thinned out: in the full panel of roughly 83,000, 20% have a hit.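 Testing used 96-well plates and a 48-hour single-concentration exposure. Example: -40 means 40% of the starting cells died.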 Activity calls are given as the source filed them. How the source made its calls: active means growth percent below 10; inactive means the rest.

The subject of the assay is HS 578T breast. Put plainly: NCI-60 one-dose screen, 48 h (100 = growth as untreated, 0 = no growth, -100 = all killed). To be noted: 10 µM unless noted.
For the compound `COc1cc2c(cc1O)CC[C@@H]1[C@@H]2CC[C@]2(C)[C@@H](NCCN(C)C)CC[C@@H]12`, the growth was -56.9% (active).

As to `COc1cccc2c1C(=O)c1c(O)c3c(c(O)c1C2=O)C[C@](O)(C(=O)CO)C[C@H]3O[C@@H]1C[C@@H](NC(=O)CCCN(C)C2(c3ccc(F)cc3)CC3CCC2C3)[C@H](O)[C@@H](C)O1` (stereo partly specified), the growth is 51.2% (inactive).

As for `O=c1cc(CSc2nnc(SCc3cc(=O)oc4c3ccc3ccccc34)o2)c2ccc3ccccc3c2o1`, the growth is 94.2% (inactive).

As for `COc1cc2c(cc1O)CC[C@@H]1[C@@H]2CC[C@]2(C)[C@@H](OCCN(C)C)CC[C@@H]12`, the growth is 27% (inactive).

For the compound `COc1ccc(-c2nnc(SCC(=O)c3ccc(Cl)cc3)o2)cc1`, the growth was 109% (inactive).

`NC(=NCCCOc1ccc(Cl)cc1)Nc1ccc(C(F)(F)F)cc1`: the growth is 52.4% (inactive).

In the case of `CCCCC[C@H]1C/C=C2/C(=O)C=C[C@@H]2C/C=C\CCCC(=O)O1`, the growth is 23.3% (inactive).

In the case of `CNC(=O)c1cc(Oc2ccc(NC(=O)Nc3ccc(Cl)c(OC(F)(F)F)c3)c(F)c2)ccn1`, the growth was 51.9% (inactive).

On to `COc1ccc2c(c1)C(=O)/C(=C/c1cccnc1)CC2`, for which the growth is 115% (inactive).

Consider `COc1cccc(-c2nc(SCC(=O)Nc3ccc(C(=O)/C=C/c4ccc(OC)c(OC)c4)cc3)[nH]c(=O)c2C#N)c1`, for which the growth was 82.4% (inactive).

Consider `CCCn1c(=O)[nH]c(N)c([C@H]2c3ccccc3Oc3[nH]c(=O)n(CCC)c(=O)c32)c1=O`, for which the growth was 92.8% (inactive).

With `C=C1C(=O)O[C@H]2[C@H]1CC/C(COC(=O)NCc1ccc(OC)c(OC)c1)=C\CC[C@@]1(C)O[C@@H]21`, the growth was 86.2% (inactive).

For `N#CN1CC[C@H](C(=O)Nc2cc3cc(C(N)=O)ccc3cn2)C1`, the growth was -0.591% (active).

Turning to `O=C1c2c(O)cc(O)cc2-c2c(-c3ccc(O)cc3)oc3cc(O)cc1c23`, the growth was 32.1% (inactive).

Turning to `O=C1/C(=C/c2ccccc2O)N=C2SCCCN12`, the growth was 87.7% (inactive).

With `COc1ccc(-c2nc(SCC(=O)Nc3ccc(C(=O)/C=C/c4ccc(Cl)cc4)cc3)[nH]c(=O)c2C#N)cc1`, the growth is 81.3% (inactive).

In the case of `COc1ccc2c(c1)CC/C(=C\c1cncc(Br)c1)C2=O`, the growth is 116% (inactive).

Take `COc1ccc2c(c1)C(=O)/C(=C/c1ccccn1)CC2`: the growth was 98.1% (inactive).

In the case of `Cc1nc(Nc2ccc(F)c(Cl)c2)sc1C(=O)O`, the growth is 18.7% (inactive).

Regarding `CCOC(=O)c1sc(Nc2ccc(Cl)cc2)nc1C`, the growth is 10.1% (inactive).

On to `CC(=O)c1cc(C(=O)c2ccc3c(c2)Sc2ccccc2N3)n2ccccc12`, for which the growth was 24.9% (inactive).

Take `CC(=O)O[C@H]1C(=O)[C@@]2(C)[C@H]([C@H](OC(=O)c3ccccc3)[C@]3(O)C[C@H](OC(=O)[C@H](OC(=O)CCC(=O)OC4CCC(S/N=C(N)/N=C(\N)N(C)C)CC4)[C@@H](NC(=O)c4ccccc4)c4ccccc4)C(C)=C1C3(C)C)[C@]1(OC(C)=O)CO[C@@H]1C[C@@H]2O` (stereo partly specified): the growth is -9.33% (active).

On to `CC(=O)OC[C@H]1O[C@H](OC(C)=O)[C@H](NC(=O)/C=C/CCl)[C@@H](OC(C)=O)[C@@H]1OC(C)=O`, for which the growth is 92% (inactive).

In the case of `COc1cc(-c2nc(C(=O)NCC(=O)NO)nn2-c2ccc(Cl)cc2)cc(OC)c1OC`, the growth is 85.6% (inactive).

Take `C=C1C(=O)O[C@H]2[C@H]1CC/C(COC(=O)NCCc1ccc(OC)c(OC)c1)=C\CC[C@@]1(C)O[C@@H]21`: the growth was 91.1% (inactive).

On to `CC/C=C\C[C@H](O)C/C=C1/C(=O)C=C[C@@]1(C)C/C=C\CCCC(=O)OC`, for which the growth is 103% (inactive).

Regarding `Cc1ccc2oc(=O)cc(C3c4ccc([nH]4)C(c4cc(=O)oc5ccc(C)cc45)c4ccc([nH]4)C(c4cc(=O)oc5ccc(C)cc45)c4ccc([nH]4)C(c4cc(=O)oc5ccc(C)cc45)c4ccc3[nH]4)c2c1` (stereo unspecified), the growth was -37% (active).

Take `COc1cccc2c1C(=O)c1c(O)c3c(c(O)c1C2=O)C[C@](O)(C(=O)CO)C[C@H]3O[C@@H]1C[C@@H](NC(=O)CCCCCN(C)C2(c3ccc(F)cc3)CC3CCC2C3)[C@H](O)[C@@H](C)O1` (stereo partly specified): the growth was 57.6% (inactive).

Consider `NC(=NCCCC1(c2ccccc2)CCCC1)Nc1ccc(Cl)cc1`, for which the growth was 65.4% (inactive).

Consider `CCC#CC[C@H](O)C/C=C1/C(=O)C=C[C@@H]1C/C=C\CCCC(=O)OC`, for which the growth was 52.6% (inactive).

Turning to `O=c1oc2c(C(F)(F)F)cccc2cc1-c1csc(Nc2ccc(OCCF)cc2)n1`, the growth was 22.7% (inactive).
